The results in this text go back to PubChem BioAssay (NCATS).

“And” between values parts separate entries of the source, which are not always exact repeats. Equal entries are not always repeated. Records with an inconclusive call do not appear. A call without a number means that no potency is given here. Unmarked numbers belong to inactive results. The source made the active and inactive calls. The call rests on the fitted dose curve; in most records, active means well fitted inhibition curve with a large enough effect; inconclusive means small, poorly fitted or top-dose-only effect; inactive means flat fitted curve, though single readings scatter.
Further: nearly all actives have a fitted effect of over 60% in size.
Potency means the concentration at half of the fitted maximal effect.

The subject of the first assay is NIH3T3. Description: Cytotoxic Profiling of Annotated Libraries Using Quantitative High-Throughput Screening (AID 1296008). Particulars: Five cell lines viability, CellTiter-Glo ATP luminescence, 48-72 h; max response: stronger effect = lower value. An outline of the steps: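 Cells exposed to compounds for 48 or 72 hr at 37 degrees Celsius. Viability read as ATP-coupled luminescence with CellTiter-Glo after 10 min at room temperature.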
A general note: ATP-based viability assays read luminescence as a measure of living cells.
Regarding `O=C1[C@H]2CCCC[C@H]2C(=O)N1CCCCN1CCN(c2nsc3ccccc23)CC1`, the max response was 2.44%. Turning to `CN(C)C(=S)SC(=S)N(C)C`, the Potency was 2660 nM (active). Turning to `CC1(C)O[C@@H]2C[C@H]3[C@@H]4C[C@H](F)C5=CC(=O)C=C[C@]5(C)[C@H]4[C@@H](O)C[C@]3(C)[C@]2(C(=O)CO)O1`, the max response was -4.68%.

Regarding `CCOC(=O)[C@H](CCc1ccccc1)N[C@@H](C)C(=O)N1Cc2ccccc2C[C@H]1C(=O)O`, the max response was -19.6%.

As to `C=C(CC)C(=O)c1ccc(OCC(=O)O)c(Cl)c1Cl`, the max response is -16.2%. In the case of `C[C@@H]1C[C@H]2[C@@H]3CCC4=CC(=O)C=C[C@]4(C)[C@@]3(F)[C@@H](O)C[C@]2(C)[C@H]1C(=O)CO`, the max response is -2.44%. As to `CCCCCC=CCC=CCCCCCCCC(=O)OCC`, the result was inactive. Consider `COc1ccc(CN2CCN(C(c3ccc(F)cc3)c3ccc(F)cc3)CC2)c(OC)c1OC`, for which the max response is 1.96% and 2.43%.

As to `CN(C)CC/C=C1\c2ccccc2Sc2ccc(Cl)cc21`, the max response is -4.42%.

For the next assay, the system named is HACAT. Description: qHTS assay to identify novel small-molecules to repurpose for Merkel cell carcinoma treatment (AID 1296009). To be noted: MCC and control cell lines, CellTiter-Glo viability, 72 h; at 44.8 µM (top of the series) unless noted. Put shortly: (§1)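 Cells were incubated with compound for 72 hr at 37 degree celsius before CellTiter-Glo addition. Luminescence was normalized with no-cell wells as full cytotoxicity and DMSO as baseline.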
For the compound `CC(=O)c1ccc2c(c1)N(CCCN1CCC(CCO)CC1)c1ccccc1S2`, the compound was classed as inactive. The same measure, in the same setting: to `COc1cc2c(cc1OC)C(C(C(=O)N(CCc1ccc(OC)c(OC)c1OC)CCc1ccc(OC)c(OC)c1OC)c1ccccc1)=NCC2` (centres undefined) belongs “inactive”; to `CC(=O)N/N=C/c1ccc([N+](=O)[O-])o1`, “inactive”; to `C=C1C(=C/C=C2\CCC[C@]3(C)[C@@H]([C@H](C)/C=C/[C@@H](O)C4CC4)CC[C@@H]23)C[C@@H](O)C[C@@H]1O`, “inactive”. In the case of `OC(CCN1CCCCC1)(c1ccccc1)c1ccccc1`, the outcome was inactive.

For the compound `CN1CCC(=C2c3ccccc3Sc3ccccc32)CC1`, the result was inactive. The same measure, in the same setting: in the case of `CC1(C)O[C@@H]2C[C@H]3[C@@H]4CCC5=CC(=O)CC[C@]5(C)[C@@]4(F)[C@@H](O)C[C@]3(C)[C@]2(C(=O)CCl)O1` it was “inactive”; in that of `CCOC(=O)[C@H](CCc1ccccc1)N[C@@H](C)C(=O)N1Cc2ccccc2C[C@H]1C(=O)O`, “inactive”; in that of `Oc1ccc(Cl)c2cccnc12`, “inactive”. Regarding `c1ccc(CNCCNCc2ccccc2)cc1`, the result was inactive. In the case of `CCCCCC=CCC=CCCCCCCCC(=O)OCC`, the compound was called inactive. Regarding `COc1ccc(CN2CCN(C(c3ccc(F)cc3)c3ccc(F)cc3)CC2)c(OC)c1OC`, the outcome was inactive. Consider `CN(C)CC/C=C1\c2ccccc2Sc2ccc(Cl)cc21`, for which the outcome was inactive.

A further assay relates to MCC-13. Described as above. To be noted: MCC and control cell lines, CellTiter-Glo viability, 72 h; series mostly up to 46 µM. Put shortly:
as §1
For `C[n+]1c2cc(N)ccc2cc2ccc(N)cc21` (tested in a mixture with another compound), the Potency is 11900 nM (active). Same read-out and setting: to `CC(=O)c1ccc2c(c1)N(CCCN1CCC(CCO)CC1)c1ccccc1S2` belongs “inactive”. For `COc1cc2c(cc1OC)C(C(C(=O)N(CCc1ccc(OC)c(OC)c1OC)CCc1ccc(OC)c(OC)c1OC)c1ccccc1)=NCC2` (centres undefined), the Potency entry is “inactive”. On the same count and under the same terms, in the case of `C[C@H]1C[C@H]2[C@@H]3CCC4=CC(=O)C=C[C@]4(C)[C@@]3(Cl)[C@@H](O)C[C@]2(C)[C@@]1(O)C(=O)CO` it was “inactive”. For `CCCCOc1ccc(OCCCN2CCOCC2)cc1`, the Potency entry was “inactive”.

Regarding `CC(=O)[C@H]1CC[C@H]2[C@@H]3C[C@H](C)C4=CC(=O)CC[C@]4(C)[C@H]3[C@@H](O)C[C@]12C`, the Potency entry is “inactive”.

As to `O=C(OCC(O)CO)c1ccccc1Nc1ccnc2cc(Cl)ccc12` (centres undefined), the Potency result was “inactive”. Turning to `COc1cc2c(cc1OC)[C@@H]1CC(=O)[C@@H](CC(C)C)CN1CC2`, the Potency result was “inactive”.

With `C=C1C[C@H]2[C@@H]3C=C(C)C4=CC(=O)CC[C@]4(C)[C@H]3CC[C@]2(C)[C@@]1(OC(C)=O)C(C)=O`, the Potency result is “inactive”.

Turning to `CN(C)CCCOc1nn(Cc2ccccc2)c2ccccc12`, the Potency result was “inactive”.

Take `CC(=O)Oc1ccc(C(c2ccc(OC(C)=O)cc2)c2ccccn2)cc1`: the Potency entry is “inactive”. Still for that read-out and setting: in the case of `C=C1C(=C/C=C2\CCC[C@]3(C)[C@@H]([C@H](C)/C=C/[C@@H](O)C4CC4)CC[C@@H]23)C[C@@H](O)C[C@@H]1O` it was “inactive”; in that of `CN(C/C=C/c1ccccc1)Cc1cccc2ccccc12`, “inactive”; in that of `OC(CCN1CCCCC1)(c1ccccc1)c1ccccc1`, “inactive”. `Cc1ccccc1C(=O)Nc1ccc(C(=O)N2CCCC(N(C)C)c3ccccc32)cc1` (centres undefined): the Potency result is “inactive”.

Regarding `CN1CCC(=C2c3ccccc3Sc3ccccc32)CC1`, the Potency result is “inactive”. Still for that read-out and setting: in the case of `CC1(C)O[C@@H]2C[C@H]3[C@@H]4CCC5=CC(=O)CC[C@]5(C)[C@@]4(F)[C@@H](O)C[C@]3(C)[C@]2(C(=O)CCl)O1` it was “inactive”; in that of `c1ccc(OCc2ccc(CCCN3CCOCC3)cc2)cc1`, “inactive”; in that of `COC1=CC(=O)C[C@@H](C)[C@]12Oc1c(Cl)c(OC)cc(OC)c1C2=O`, “inactive”. `COc1cccc2c1C(=O)c1c(O)c3c(c(O)c1C2=O)C[C@@](O)(C(C)=O)C[C@@H]3O[C@H]1C[C@H](N)[C@H](O)[C@H](C)O1`: the Potency is 1060 nM (active).

On to `O=C1[C@H]2CCCC[C@H]2C(=O)N1CCCCN1CCN(c2nsc3ccccc23)CC1`, for which the Potency result was “inactive”. On to `CCCCCCC[N+](CC)(CC)CCCCc1ccc(Cl)cc1`, for which the Potency entry was “inactive”. With `CN(C)C(=S)SC(=S)N(C)C`, the Potency is 2990 nM (active).

`CC1(C)O[C@@H]2C[C@H]3[C@@H]4C[C@H](F)C5=CC(=O)C=C[C@]5(C)[C@H]4[C@@H](O)C[C@]3(C)[C@]2(C(=O)CO)O1`: the Potency result was “inactive”. On the same count and under the same terms, to `CCOC(=O)[C@H](CCc1ccccc1)N[C@@H](C)C(=O)N1Cc2ccccc2C[C@H]1C(=O)O` belongs “inactive”.

For `C/C=C(/C(=C/C)c1ccc(O)cc1)c1ccc(O)cc1`, the Potency entry is “inactive”. Regarding `C[C@@H]1C[C@H]2[C@@H]3CCC4=CC(=O)C=C[C@]4(C)[C@@]3(F)[C@@H](O)C[C@]2(C)[C@H]1C(=O)CO`, the Potency entry was “inactive”.

In the case of `c1ccc(CNCCNCc2ccccc2)cc1`, the Potency result is “inactive”. Consider `CCCCCC=CCC=CCCCCCCCC(=O)OCC`, for which the Potency entry was “inactive”.

As to `COc1ccc(CN2CCN(C(c3ccc(F)cc3)c3ccc(F)cc3)CC2)c(OC)c1OC`, the Potency result was “inactive”. In the case of `CN(C)CC/C=C1\c2ccccc2Sc2ccc(Cl)cc21`, the Potency entry was “inactive”. In the case of `CCN(CCCc1ccccc1)CCCc1ccccc1`, the Potency result was “inactive”.
